Article PMC7862700, “An all-to-all approach to the identification of sequence-specific readers for epigenetic DNA modifications on cytosine”

Experiments:
Assay in all cases: DAPPL (digital affinity profiling via proximity ligation, sequencing); 10 mM Tris-HCl pH 7.5, 50 mM NaCl, 1 mM DTT, 4% glycerol, room temperature, 30 min; GST-TFs on glutathione beads, 16-mer random dsDNA library, 0.1% formaldehyde crosslink after washing; high values mean tight binding
FLI1 = target: T1, FLI1 (Homo sapiens, UniProt Q01543 1-452); details: protein: recombinant; tags: N-terminal GST; dsDNA, one strand shown
T1 sequence: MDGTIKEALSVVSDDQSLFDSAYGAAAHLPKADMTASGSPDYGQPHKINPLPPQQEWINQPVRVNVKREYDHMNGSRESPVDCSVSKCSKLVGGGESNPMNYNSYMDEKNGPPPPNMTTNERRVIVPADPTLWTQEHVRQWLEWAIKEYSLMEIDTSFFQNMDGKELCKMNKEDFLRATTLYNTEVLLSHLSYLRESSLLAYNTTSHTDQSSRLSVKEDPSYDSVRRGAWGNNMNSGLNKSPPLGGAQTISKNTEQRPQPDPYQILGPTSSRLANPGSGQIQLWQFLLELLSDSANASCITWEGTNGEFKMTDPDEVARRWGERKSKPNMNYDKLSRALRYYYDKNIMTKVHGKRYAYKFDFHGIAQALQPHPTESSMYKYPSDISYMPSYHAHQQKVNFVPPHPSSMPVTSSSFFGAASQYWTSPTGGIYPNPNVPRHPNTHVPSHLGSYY
Procedure, shortened: (§1)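 Human transcription factors were made in yeast as GST fusions, captured on glutathione beads and barcoded with DNA. With a tag-only sample included, the pool was incubated with 200 nmole of a random double-stranded 16-mer DNA library in Tris/NaCl/DTT/glycerol buffer at room temperature for 30 min, then crosslinked with 0.1% formaldehyde after washing, ligated by proximity, amplified and sequenced. For binding signal, each hexamer's read frequency for a factor is divided by its frequency for the tag-only sample.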

ELK1 = target: T2, ELK1 (Homo sapiens, UniProt P19419 1-428); details: protein: recombinant; tags: N-terminal GST; dsDNA, one strand shown
T2 sequence: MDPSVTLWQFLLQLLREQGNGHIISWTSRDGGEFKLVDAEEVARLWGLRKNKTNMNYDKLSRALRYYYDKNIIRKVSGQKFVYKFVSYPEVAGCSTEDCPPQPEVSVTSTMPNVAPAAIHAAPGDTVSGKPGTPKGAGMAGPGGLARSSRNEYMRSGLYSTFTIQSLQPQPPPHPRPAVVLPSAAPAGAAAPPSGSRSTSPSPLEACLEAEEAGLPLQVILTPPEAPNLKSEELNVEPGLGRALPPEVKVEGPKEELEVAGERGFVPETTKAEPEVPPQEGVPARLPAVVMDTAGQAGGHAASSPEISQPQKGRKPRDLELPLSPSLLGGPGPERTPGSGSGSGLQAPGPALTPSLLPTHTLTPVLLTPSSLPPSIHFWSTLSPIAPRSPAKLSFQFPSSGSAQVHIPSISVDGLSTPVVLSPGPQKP
Procedure, shortened: as §1

GABPA = target: T3, GABPA (Homo sapiens, UniProt Q06546 1-454); details: protein: recombinant; tags: N-terminal GST; dsDNA, one strand shown
T3 sequence: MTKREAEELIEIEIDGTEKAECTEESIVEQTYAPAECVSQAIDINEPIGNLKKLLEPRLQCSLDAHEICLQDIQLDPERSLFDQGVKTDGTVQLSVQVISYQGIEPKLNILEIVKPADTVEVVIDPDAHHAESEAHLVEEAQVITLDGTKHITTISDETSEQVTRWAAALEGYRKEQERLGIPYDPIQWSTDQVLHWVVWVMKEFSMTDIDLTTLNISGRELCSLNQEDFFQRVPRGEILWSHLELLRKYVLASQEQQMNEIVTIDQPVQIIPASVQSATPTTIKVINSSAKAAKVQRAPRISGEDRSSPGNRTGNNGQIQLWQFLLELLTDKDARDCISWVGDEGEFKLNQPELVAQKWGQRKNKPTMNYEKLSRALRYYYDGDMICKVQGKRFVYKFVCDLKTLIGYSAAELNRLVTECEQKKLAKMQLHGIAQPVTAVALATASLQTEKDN
Procedure, shortened: as §1

ELK3 = target: T4, ELK3 (Homo sapiens, UniProt P41970 1-407); details: protein: recombinant; tags: N-terminal GST; dsDNA, one strand shown
T4 sequence: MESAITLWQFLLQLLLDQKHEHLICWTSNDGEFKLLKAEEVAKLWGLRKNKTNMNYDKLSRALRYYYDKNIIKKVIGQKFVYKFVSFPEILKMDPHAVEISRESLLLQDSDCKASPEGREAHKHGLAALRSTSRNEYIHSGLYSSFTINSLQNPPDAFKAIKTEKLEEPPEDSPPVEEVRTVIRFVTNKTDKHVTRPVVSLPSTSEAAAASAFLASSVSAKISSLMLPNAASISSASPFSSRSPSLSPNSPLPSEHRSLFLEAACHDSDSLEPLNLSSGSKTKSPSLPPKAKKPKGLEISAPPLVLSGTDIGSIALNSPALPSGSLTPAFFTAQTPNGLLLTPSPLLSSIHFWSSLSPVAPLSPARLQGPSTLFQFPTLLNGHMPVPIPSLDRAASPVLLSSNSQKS
Procedure, shortened: as §1

ETV3L = target: T5, ETV3L (Homo sapiens, UniProt Q6ZN32 1-361); details: protein: recombinant; tags: N-terminal GST; dsDNA, one strand shown
T5 sequence: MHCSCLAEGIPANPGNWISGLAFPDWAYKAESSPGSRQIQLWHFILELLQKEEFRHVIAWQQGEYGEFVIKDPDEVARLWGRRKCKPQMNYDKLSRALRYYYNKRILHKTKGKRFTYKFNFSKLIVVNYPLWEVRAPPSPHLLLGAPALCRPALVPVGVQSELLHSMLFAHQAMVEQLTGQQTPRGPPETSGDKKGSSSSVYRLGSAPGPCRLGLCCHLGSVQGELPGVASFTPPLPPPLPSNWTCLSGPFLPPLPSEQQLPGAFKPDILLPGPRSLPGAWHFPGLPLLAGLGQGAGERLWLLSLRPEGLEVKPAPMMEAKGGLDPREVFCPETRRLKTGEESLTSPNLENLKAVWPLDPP
Procedure, shortened: as §1

ETS2 = target: T6, ETS2 (Homo sapiens, UniProt P15036 1-469); details: protein: recombinant; tags: N-terminal GST; dsDNA, one strand shown
T6 sequence: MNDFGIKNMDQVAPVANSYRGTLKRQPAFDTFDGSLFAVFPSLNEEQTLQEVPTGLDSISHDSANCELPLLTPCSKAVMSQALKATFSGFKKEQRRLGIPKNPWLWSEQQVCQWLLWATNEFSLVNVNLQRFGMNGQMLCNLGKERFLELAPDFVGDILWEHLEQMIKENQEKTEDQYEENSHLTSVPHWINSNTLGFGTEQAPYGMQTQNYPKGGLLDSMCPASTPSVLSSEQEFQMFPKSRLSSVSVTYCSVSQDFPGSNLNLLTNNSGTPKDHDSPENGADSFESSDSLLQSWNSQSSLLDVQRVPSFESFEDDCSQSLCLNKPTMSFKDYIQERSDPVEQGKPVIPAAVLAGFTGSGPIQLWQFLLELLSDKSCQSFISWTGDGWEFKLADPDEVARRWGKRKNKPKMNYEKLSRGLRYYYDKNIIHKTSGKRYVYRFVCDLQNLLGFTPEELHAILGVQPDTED
Procedure, shortened: as §1

ETV7 = target: T7, ETV7 (Homo sapiens, UniProt Q9Y603 1-341); details: protein: recombinant; tags: N-terminal GST; dsDNA, one strand shown
T7 sequence: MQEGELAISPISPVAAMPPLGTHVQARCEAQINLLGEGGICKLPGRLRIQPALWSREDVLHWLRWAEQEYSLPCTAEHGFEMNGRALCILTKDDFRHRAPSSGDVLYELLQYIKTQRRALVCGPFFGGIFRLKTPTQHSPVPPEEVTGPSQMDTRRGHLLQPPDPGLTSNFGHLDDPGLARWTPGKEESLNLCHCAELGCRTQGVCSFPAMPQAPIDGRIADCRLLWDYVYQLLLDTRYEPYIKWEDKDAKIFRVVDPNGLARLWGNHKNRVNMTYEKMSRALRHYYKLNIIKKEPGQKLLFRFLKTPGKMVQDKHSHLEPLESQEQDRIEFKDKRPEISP
Procedure, shortened: as §1

ETV3 = target: T8, ETV3 (Homo sapiens, UniProt P41162-2 1-143); details: protein: recombinant; tags: N-terminal GST; dsDNA, one strand shown
T8 sequence: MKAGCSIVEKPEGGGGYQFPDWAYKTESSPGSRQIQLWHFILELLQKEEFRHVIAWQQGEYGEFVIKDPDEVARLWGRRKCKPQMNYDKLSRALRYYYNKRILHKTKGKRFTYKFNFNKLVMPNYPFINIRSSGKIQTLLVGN
Procedure, shortened: as §1

ETV6 = ETV6 (Homo sapiens, UniProt P41212 1-452); details: protein: recombinant; tags: N-terminal GST; dsDNA, one strand shown
Procedure, shortened: as §1

ELK4 = target: T9, ELK4 (Homo sapiens, UniProt P28324-2 1-405); details: protein: recombinant; tags: N-terminal GST; dsDNA, one strand shown
T9 sequence: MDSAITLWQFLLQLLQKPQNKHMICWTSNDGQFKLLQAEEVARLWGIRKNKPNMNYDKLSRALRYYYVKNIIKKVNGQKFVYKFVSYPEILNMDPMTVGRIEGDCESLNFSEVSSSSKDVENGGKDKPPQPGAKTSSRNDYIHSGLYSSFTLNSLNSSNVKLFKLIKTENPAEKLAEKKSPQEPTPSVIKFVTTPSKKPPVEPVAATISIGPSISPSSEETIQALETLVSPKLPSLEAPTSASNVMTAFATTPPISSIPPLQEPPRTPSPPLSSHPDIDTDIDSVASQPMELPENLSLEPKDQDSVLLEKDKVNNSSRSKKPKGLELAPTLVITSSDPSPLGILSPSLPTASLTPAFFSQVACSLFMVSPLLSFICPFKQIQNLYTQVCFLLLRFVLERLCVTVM
Procedure, shortened: as §1

ETV2 = target: T10, ETV2 (Homo sapiens, UniProt O00321 1-342); details: protein: recombinant; tags: N-terminal GST; dsDNA, one strand shown
T10 sequence: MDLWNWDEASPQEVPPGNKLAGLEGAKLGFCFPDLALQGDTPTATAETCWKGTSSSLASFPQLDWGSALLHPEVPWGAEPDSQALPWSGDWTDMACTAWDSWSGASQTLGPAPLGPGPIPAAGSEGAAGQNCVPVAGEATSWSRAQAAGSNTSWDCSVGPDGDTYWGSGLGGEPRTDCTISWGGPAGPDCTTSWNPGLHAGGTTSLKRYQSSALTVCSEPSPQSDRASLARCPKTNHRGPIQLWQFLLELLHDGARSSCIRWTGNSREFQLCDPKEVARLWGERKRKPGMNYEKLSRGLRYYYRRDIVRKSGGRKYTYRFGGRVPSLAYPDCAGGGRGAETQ
Procedure, shortened: as §1

HSF1 = HSF1 (Homo sapiens, UniProt Q00613 1-529); details: protein: recombinant; tags: N-terminal GST; chain copies: 3; dsDNA, one strand shown
Procedure, shortened: as §1

ETV6, sequence (P41212 whole entry): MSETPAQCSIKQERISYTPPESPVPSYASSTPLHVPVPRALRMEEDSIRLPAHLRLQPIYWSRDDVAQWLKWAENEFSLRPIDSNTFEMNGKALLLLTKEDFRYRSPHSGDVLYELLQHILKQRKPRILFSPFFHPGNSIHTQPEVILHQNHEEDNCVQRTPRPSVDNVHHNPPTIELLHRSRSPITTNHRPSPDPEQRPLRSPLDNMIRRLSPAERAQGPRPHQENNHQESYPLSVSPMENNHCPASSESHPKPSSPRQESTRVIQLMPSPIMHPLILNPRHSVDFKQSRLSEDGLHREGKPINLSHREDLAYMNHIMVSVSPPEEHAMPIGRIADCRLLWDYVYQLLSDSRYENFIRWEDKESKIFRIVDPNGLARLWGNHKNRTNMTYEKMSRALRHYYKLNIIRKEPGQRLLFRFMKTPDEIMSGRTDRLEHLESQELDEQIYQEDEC
HSF1, sequence (Q00613 whole entry): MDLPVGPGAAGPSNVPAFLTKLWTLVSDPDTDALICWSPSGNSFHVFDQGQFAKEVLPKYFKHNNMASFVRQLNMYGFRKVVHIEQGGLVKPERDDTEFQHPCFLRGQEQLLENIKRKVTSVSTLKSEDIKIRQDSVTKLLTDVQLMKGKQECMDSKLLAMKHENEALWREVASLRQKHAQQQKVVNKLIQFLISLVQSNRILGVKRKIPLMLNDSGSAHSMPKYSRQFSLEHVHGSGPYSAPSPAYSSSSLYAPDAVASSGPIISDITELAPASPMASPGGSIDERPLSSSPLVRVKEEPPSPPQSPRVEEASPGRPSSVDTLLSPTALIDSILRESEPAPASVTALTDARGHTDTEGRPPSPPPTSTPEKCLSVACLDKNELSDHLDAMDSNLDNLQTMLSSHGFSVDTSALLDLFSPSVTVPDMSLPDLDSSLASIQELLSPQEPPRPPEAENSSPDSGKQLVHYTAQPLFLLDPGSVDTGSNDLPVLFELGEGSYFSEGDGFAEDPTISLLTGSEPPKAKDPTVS

Which binding signal (FLI1) does the source give for CCGGTG here?
The binding signal was 1.04 fold enrichment (6-mer frequency, TF over GST control).

And the binding signal (ELK1)?
Its binding signal is 1.09 fold enrichment (6-mer frequency, TF over GST control).

And the binding signal (GABPA)?
The binding signal was 1.08 fold enrichment (6-mer frequency, TF over GST control).

What about the binding signal (ELK3) of the same sequence?
The binding signal was 1.08 fold enrichment (6-mer frequency, TF over GST control).

And the binding signal (ETV3L)?
The binding signal was 1.01 fold enrichment (6-mer frequency, TF over GST control).

And the binding signal (ETS2)?
Its binding signal is 1.02 fold enrichment (6-mer frequency, TF over GST control).

What about the binding signal (ETV7) of the same sequence?
Its binding signal is 1.04 fold enrichment (6-mer frequency, TF over GST control).

And the binding signal (ETV3)?
The binding signal was 1.08 fold enrichment (6-mer frequency, TF over GST control).

What about the binding signal (ETV6) of the same sequence?
Its binding signal is 1.02 fold enrichment (6-mer frequency, TF over GST control).

What does the source list for GTGCGC?
binding signal (FLI1): 1.02 fold enrichment (6-mer frequency, TF over GST control); binding signal (ELK4): 1.15 fold enrichment (6-mer frequency, TF over GST control); binding signal (ETV2): 1.02 fold enrichment (6-mer frequency, TF over GST control); binding signal (ETV3): 1.04 fold enrichment (6-mer frequency, TF over GST control); binding signal (ETV6): 1.03 fold enrichment (6-mer frequency, TF over GST control)

For GCCAGA, which binding signal (HSF1) is on record?
The binding signal was 1.02 fold enrichment (6-mer frequency, TF over GST control).

Which binding signal (HSF1) does the source give for AGGTTC here?
The binding signal was 1.18 fold enrichment (6-mer frequency, TF over GST control).
